According to PubChem BioAssay AID1159580 (chemical genetic matrix, 2015):
Screen size: about 5,500 compounds; about 2,000 (36%) were called active. Another 18% or so got no clear call; they are omitted. Cut-off read from the data, not from the text of the source: active = normalized growth mostly below about 0.91 (no sharp cut-off); inconclusive = no clear call, values can overlap the other calls; inactive = mostly above about 0.92. The list shows a part of the results.

Experiment: chemical genetic growth profiling, strain panel (AID 1159580);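 note: tested at 20 µM; growth read once vehicle control cultures reached saturation at 30 °C; 1 = growth at the plate median or of vehicle wells; lower values mean less growth of the strain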
Conditions: growth OD

Measured: normalized growth

NC[C@H]1O[C@H](O[C@H]2C(O[C@@H]3O[C@H](CO)[C@@H](O)[C@H]3O)[C@@H](O)[C@H](N)C[C@@H]2N)[C@H](N)[C@@H](O)[C@@H]1O (some centres not stated)
inactive: S. cerevisiae deletion strains, locus YJR075W, strain HOC1, stronger effect = lower value 0.987 | S. cerevisiae deletion strains, locus YKL009W, strain mrt4, stronger effect = lower value 0.995 | S. cerevisiae deletion strains, locus YKL068W, stronger effect = lower value 0.99 | S. cerevisiae deletion strains, locus YKL085W, strain MDH1 (second series), stronger effect = lower value 1 | S. cerevisiae deletion strains, locus YKL085W, strain MDH1, stronger effect = lower value 1 | S. cerevisiae deletion strains, locus YKL160W, strain elf1, stronger effect = lower value 1.01 | S. cerevisiae deletion strains, locus YKL190W, strain CNB1, stronger effect = lower value 1.02 | S. cerevisiae deletion strains, locus YKR001C, strain vps1, stronger effect = lower value 0.976 | S. cerevisiae deletion strains, locus YKR026C, strain gcn3, stronger effect = lower value 0.982 | S. cerevisiae deletion strains, locus YKR091W, strain srl3, stronger effect = lower value 0.993 | S. cerevisiae deletion strains, locus YLL001W, strain dnm1, stronger effect = lower value 1 | S. cerevisiae deletion strains, locus YLL026W, stronger effect = lower value 0.984 | S. cerevisiae deletion strains, locus YLL041C, strain sdh2, stronger effect = lower value 0.995 | S. cerevisiae deletion strains, locus YLR027C, strain aat2, stronger effect = lower value 1 | S. cerevisiae deletion strains, locus YLR039C, strain RIC1, stronger effect = lower value 0.989 | S. cerevisiae deletion strains, locus YLR058C, strain SHM2, stronger effect = lower value 0.99 | S. cerevisiae deletion strains, locus YLR102C, strain apc9, stronger effect = lower value 0.999 | S. cerevisiae deletion strains, locus YLR113W, strain HOG1, stronger effect = lower value 1.03 | S. cerevisiae deletion strains, locus YLR221C, strain rsa3, stronger effect = lower value 1 | S. cerevisiae deletion strains, locus YLR258W, strain gsy2, stronger effect = lower value 0.995 | S. cerevisiae deletion strains, locus YLR262C, strain YPT6 (second series), stronger effect = lower value 1.01 | S. cerevisiae deletion strains, locus YLR262C, strain YPT6, stronger effect = lower value 0.997 | S. cerevisiae deletion strains, locus YLR268W, strain sec22, stronger effect = lower value 0.955 | S. cerevisiae deletion strains, locus YLR320W, strain mms22, stronger effect = lower value 0.991 | S. cerevisiae deletion strains, locus YLR330W, strain CHS5, stronger effect = lower value 0.997 | S. cerevisiae deletion strains, locus YLR342W, strain FKS1 (second series), stronger effect = lower value 1.03 | S. cerevisiae deletion strains, locus YLR342W, strain FKS1, stronger effect = lower value 1 | S. cerevisiae deletion strains, locus YLR357W, strain rsc2, stronger effect = lower value 0.967 | S. cerevisiae deletion strains, locus YLR370C, strain arc18, stronger effect = lower value 0.998 | S. cerevisiae deletion strains, locus YLR371W, strain rom2, stronger effect = lower value 0.987 | S. cerevisiae deletion strains, locus YLR384C, strain iki3, stronger effect = lower value 0.985 | S. cerevisiae deletion strains, locus YLR418C, strain cdc73, stronger effect = lower value 0.975 | S. cerevisiae deletion strains, locus YML016C, strain PPZ1, stronger effect = lower value 0.992 | S. cerevisiae deletion strains, locus YML032C, strain rad52, stronger effect = lower value 0.979 | S. cerevisiae deletion strains, locus YML120C, strain ndi1, stronger effect = lower value 1.01 | S. cerevisiae deletion strains, locus YML124C, strain tub3, stronger effect = lower value 0.993 | S. cerevisiae deletion strains, locus YMR058W, strain fet3, stronger effect = lower value 1 | S. cerevisiae deletion strains, locus YMR078C, strain ctf18, stronger effect = lower value 0.99 | S. cerevisiae deletion strains, locus YMR125W, strain sto1, stronger effect = lower value 0.963 | S. cerevisiae deletion strains, locus YMR129W, stronger effect = lower value 0.981 | S. cerevisiae deletion strains, locus YMR205C, strain PFK2, stronger effect = lower value 0.962 | S. cerevisiae deletion strains, locus YMR223W, strain ubp8, stronger effect = lower value 1.01 | S. cerevisiae deletion strains, locus YMR231W, strain pep5, stronger effect = lower value 1 | S. cerevisiae deletion strains, locus YMR263W, strain SAP30, stronger effect = lower value 0.995 | S. cerevisiae deletion strains, locus YMR307W, strain GAS1, stronger effect = lower value 0.997 | S. cerevisiae deletion strains, locus YNL067W, strain RPL9B, stronger effect = lower value 0.984 | S. cerevisiae deletion strains, locus YNL071W, strain lat1, stronger effect = lower value 1.01 | S. cerevisiae deletion strains, locus YNL128W, strain TEP1, stronger effect = lower value 0.994 | S. cerevisiae deletion strains, locus YNL153C, strain GIM3, stronger effect = lower value 0.993 | S. cerevisiae deletion strains, locus YNL183C, strain NPR1, stronger effect = lower value 0.974 | S. cerevisiae deletion strains, locus YNL209W, strain ssb2, stronger effect = lower value 1 | S. cerevisiae deletion strains, locus YNL233W, strain BNI4, stronger effect = lower value 0.981 | S. cerevisiae deletion strains, locus YNL248C, strain rpa49, stronger effect = lower value 1.01 | S. cerevisiae deletion strains, locus YNL250W, strain rad50, stronger effect = lower value 0.987 | S. cerevisiae deletion strains, locus YNL271C, strain bni1, stronger effect = lower value 0.99 | S. cerevisiae deletion strains, locus YNL298W, strain CLA4, stronger effect = lower value 0.981 | S. cerevisiae deletion strains, locus YNL307C, strain MCK1, stronger effect = lower value 0.989 | S. cerevisiae deletion strains, locus YNL322C, strain KRE1 (second series), stronger effect = lower value 0.987 | S. cerevisiae deletion strains, locus YNL322C, strain KRE1, stronger effect = lower value 1 | S. cerevisiae deletion strains, locus YNR049C, strain mso1, stronger effect = lower value 0.997 | S. cerevisiae deletion strains, locus YNR052C, strain pop2, stronger effect = lower value 0.992 | S. cerevisiae deletion strains, locus YOL006C, strain TOP1, stronger effect = lower value 0.988 | S. cerevisiae deletion strains, locus YOL012C, strain htz1 0.933 | S. cerevisiae deletion strains, locus YOL147C, strain pex11, stronger effect = lower value 0.989 | S. cerevisiae deletion strains, locus YOR001W, strain rrp6, stronger effect = lower value 1 | S. cerevisiae deletion strains, locus YOR061W, strain CKA2, stronger effect = lower value 0.997 | S. cerevisiae deletion strains, locus YOR069W, strain VPS5, stronger effect = lower value 0.988 | S. cerevisiae deletion strains, locus YOR070C, strain gyp1, stronger effect = lower value 1 | S. cerevisiae deletion strains, locus YOR080W, strain dia2, stronger effect = lower value 0.987 | S. cerevisiae deletion strains, locus YOR083W, strain WHI5, stronger effect = lower value 1.01 | S. cerevisiae deletion strains, locus YOR106W, strain vam3, stronger effect = lower value 1 | S. cerevisiae deletion strains, locus YOR136W, strain idh2, stronger effect = lower value 0.995 | S. cerevisiae deletion strains, locus YOR144C, strain elg1, stronger effect = lower value 0.985 | S. cerevisiae deletion strains, locus YOR184W, strain ser1, stronger effect = lower value 0.975 | S. cerevisiae deletion strains, locus YOR231W, strain MKK1, stronger effect = lower value 0.975 | S. cerevisiae deletion strains, locus YOR265W, strain rbl2, stronger effect = lower value 0.991 | S. cerevisiae deletion strains, locus YOR270C, strain vph1, stronger effect = lower value 1.01 | S. cerevisiae deletion strains, locus YOR290C, strain snf2, stronger effect = lower value 0.957 | S. cerevisiae deletion strains, locus YOR316C, strain cot1, stronger effect = lower value 0.994 | S. cerevisiae deletion strains, locus YPL051W, strain arl3, stronger effect = lower value 1.01 | S. cerevisiae deletion strains, locus YPL055C, strain LGE1, stronger effect = lower value 1.04 | S. cerevisiae deletion strains, locus YPL078C, strain atp4, stronger effect = lower value 1.01 | S. cerevisiae deletion strains, locus YPL106C, strain sse1, stronger effect = lower value 0.951 | S. cerevisiae deletion strains, locus YPL240C, strain hsp82, stronger effect = lower value 1.01 | S. cerevisiae deletion strains, locus YPL241C, strain CIN2, stronger effect = lower value 1 | S. cerevisiae deletion strains, locus YPL256C, strain CLN2, stronger effect = lower value 0.986 | S. cerevisiae deletion strains, locus YPR119W, strain clb2, stronger effect = lower value 1 | S. cerevisiae deletion strains, locus YPR141C, strain kar3, stronger effect = lower value 0.978 | S. cerevisiae deletion strains, locus YPR163C, strain tif3, stronger effect = lower value 0.989 | S. cerevisiae deletion strains, locus YPR167C, strain met16, stronger effect = lower value 0.991 | S. cerevisiae deletion strains, strain wtn01, stronger effect = lower value 0.956 | S. cerevisiae strains, strain wild type, stronger effect = lower value 1
